# From PubChem BioAssay (NCATS)
# Inconclusive results are not listed. Calls of active or inactive are those of the source. The call rests on the fitted dose curve; in most records, active means well fitted inhibition curve with a large enough effect; inconclusive means small, poorly fitted or top-dose-only effect; inactive means flat fitted curve, though single readings scatter.
# Test: qHTS for Inhibitors of Plasmodium falciparum (HB3) proliferation (AID 504318);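 further: 0% = DMSO vehicle and -100% = artemisinin control; nearly all actives have a fitted effect of over 60% in size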
# Conditions: P. falciparum HB3 in erythrocytes, SYBR Green DNA, 72 h; series mostly up to 7.21 µM; activity change, negative = inhibition: at the top concentration
# Procedure, shortened: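 Parasite growth measured as SYBR Green DNA fluorescence (ex 485, em 535 nm) after overnight lysis following 72 h culture at 37 °C, 0.3% parasitemia, 2.5% hematocrit. Values normalized against DMSO and 0.29 uM artemisinin controls, with plate-stack correction.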
Compound,"activity change, negative = inhibition",Potency
CC(=O)OC[C@H]1O[C@H](CC=NO[C@@H](C)c2cn([C@H](CO)Cc3ccccc3)nn2)C=C[C@@H]1OC(C)=O,9.57% (inactive),
COc1cc2c(c(OC)c1)[C@H](C=Cc1ccccc1)[C@@H]([C@H](O)CO)OC2,-1.48% (inactive),
C[C@@H]1CC[C@H]2C(=O)O[C@@H](Cc3ccccc3)CN2[C@@H]1c1ccc(Br)cc1,0.756% (inactive),
COC(=O)N[C@@H](c1cccc(F)c1)[C@@H](C)[N+](=O)[O-],10.3% (inactive),
CCN1C(=NCc2ccc(OC)cc2)NC(c2cccc(F)c2)C(C(=O)OC)=C1C (stereo not given),7.22% (inactive),
CCOC(=O)C1=CN(CCC=C(C)C)C(=O)NC1c1ccccc1 (stereo not given),-0.57% (inactive),
CC(C)CON=C1C[C@@H](O)[C@@H](O)[C@@H]2[C@H]3C(=O)N(Cc4ccccc4)C(=O)[C@@H]3CC[C@@H]12,-7.11% (inactive),
CC1(O)C(=O)C=C2C=C(c3ccc(C#N)cc3)OC=C2C1=O (stereo not given),1.42% (inactive),
COC(=O)CC=C[C@@H](C)[C@@H](C=NO[C@H](C)c1cn([C@H](CO)Cc2ccccc2)nn1)NS(=O)(=O)c1ccc(C)cc1,-7.14% (inactive),
C[C@H]1Cc2c(-c3ccccc3)nc3c(c2CO1)CN(S(=O)(=O)c1ccc(Cl)c2nonc12)CC3,,inactive
CCN1C(=NCCCCO)N[C@@H](CCc2ccccc2)[C@H](C(=O)OC)[C@H]1C,0.326% (inactive),
COC(=O)N(C=Cc1ccc(OC)cc1)CCc1ccc(OC)c(OC)c1,6.24% (inactive),
Cc1noc(C)c1S(=O)(=O)N1CCc2nc(COc3ccccc3)c3c(c2C1)CO[C@@H](C)C3,-6.37% (inactive),
C=C1C2c3ccccc3C(CC2(C)O[Si](C)(C)C)N1C(=O)OC (stereo not given),,inactive
COC(=O)[C@@H]1C[C@@]23C(=NN=C(SC)C2Nc2ccccc23)N1C(C)=O (stereo not given in full),1.98% (inactive),
COC(=O)c1ccc(CN2C(=O)C3(CC(C)=C[C@@H](C)O3)c3c(Br)cccc32)cc1 (stereo not given in full),-7.6% (inactive),
CCCCC1=CC2=C(c3ccco3)C(=O)C(C)(OC(=O)c3ccc(OC)cc3)C(=O)C2=CN1Cc1ccccc1 (stereo not given),,inactive
CC(C)OC(=O)CC(NC(=O)OC(C)(C)C)c1ccccc1 (stereo not given),,inactive
COC(=O)C1(C)C=C(Nc2ccc(OC)cc2)C(=O)N1c1ccc(OC)cc1 (stereo not given),-2.76% (inactive),
COC1=C[C@H](C(=O)NCc2ccccn2)[C@@]2(C)Cc3ccccc3[C@@H]2CC1=O,-4.91% (inactive),

Compound,"activity change, negative = inhibition",Potency
CCC(=O)C[C@@H](NC(=O)OC)c1ccccc1,-1.98% (inactive),
COC(=O)[C@H]1[C@H](CCc2ccccc2)NC(=O)N(Cc2ccccc2)[C@H]1C,-1.85% (inactive),
C[C@H]1[C@H](N=[N+]=[N-])[C@H](O)CCO[C@@H]1c1ccccc1,3.57% (inactive),
C=C1CN2C(=NC(c3ccccc3)C(C(=O)OC)=C2C)O1 (stereo not given),1.29% (inactive),
C=CCOC(=O)[C@H](O)[C@@H](O)C(=O)OCC=C,2.13% (inactive),
C#CCN1C(=O)CC[C@@]23C1=NC(C(=O)OC)=C(C(=O)OC)[C@@H]2N(Cc1ccccc1)c1ccccc13,-8.51% (inactive),
COC(=O)C1=C(C(=O)OC)[C@@H]2Nc3ccccc3[C@@]23C[C@@H](C(=O)OC)N(C(=O)COCc2ccccc2)C3=N1,-8.06% (inactive),
Cc1ccc([S+](=O)([O-])N[C@@H]2COC(=O)CC=C[C@H](C)COC(=O)N[C@@H](C)C(=O)CC=C[C@H]2C)cc1,2.29% (inactive),
CCN1C(=NCC(C)C)N[C@H](c2ccccc2)[C@H](C(=O)OC)[C@H]1C,-1.77% (inactive),
C=CCOC(=O)N[C@@H](c1ccccc1)[C@@H](C)[N+](=O)[O-],7.36% (inactive),
C=CCOC(=O)NC(c1ccc(F)c(F)c1)C(C(=O)CCl)C(=O)OC (stereo not given),-7.16% (inactive),
CCOC(=O)C1=CN(CCC=C(C)C)C(=O)N(C(C)=O)C1c1ccccc1 (stereo not given),-10.4% (inactive),
COC1=CC2C(=O)C(C1=O)C1c3ccccc3CC21 (stereo not given),5.91% (inactive),
CCOC(=O)NN=C1C[C@@H](O)[C@@H](O)[C@@H]2[C@H]3C(=O)N(Cc4ccc5c(c4)OCO5)C(=O)[C@@H]3CC[C@H]12,-2.12% (inactive),
CCOC(=O)C1=C(CCl)NC(=O)N(C(C)=O)C1c1ccccc1 (stereo not given),9.97% (inactive),
C#CCCCON=C1C[C@@H](O)[C@H](O)[C@H]2[C@@H]3C(=O)N(C[C@@H]4CCCO4)C(=O)[C@@H]3CC[C@@H]12,-7.1% (inactive),
CCN1C(=NCc2cc(OC)c(OC)c(OC)c2)NC(c2ccccc2)C(C(=O)OC)=C1C (stereo not given),2.46% (inactive),
CC(C)=CCCC(C)=CCON=C1C[C@@H](O)[C@@H](O)[C@@H]2[C@H]3C(=O)N(C[C@@H]4CCCO4)C(=O)[C@@H]3CC[C@@H]12,-14.6% (inactive),
O=C(C=Cc1cccc([N+](=O)[O-])c1)c1ccccc1,-11.6% (inactive),
CC#CCN1C(=O)N(C)C(c2ccccc2)C(C(=O)OC)=C1C (stereo not given),-4.28% (inactive),
